Screening results (PubChem)
Shown are actives, neighbours in structure and some others; about 1.2% of the full set was active somewhere.
PolyA inh = blocks polyadenylation in yeast reporter cells. S. cerevisiae SKY197-pL101 polyadenylation reporter, beta-gal luminescence; efflux-impaired pdr1/pdr3 knockout yeast; score 100 = 6 SD above DMSO. activity score, % at 12 µM. 300,000 compounds, 0.02% hits. AID 1875;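 active = lowest replicate activity score at least 50, where 100 means six control SD above control mean; inconclusive = lowest score under 50 but half or more replicates reach 50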;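 note: yeast exposed to compound for 9 h at 30 °C; higher score means more reporter readthrough which indicates perturbed polyadenylation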
A3G deaminase = blocks human APOBEC3G single-stranded DNA deamination; inhibition, % at 20 µM; 330,000 compounds, 0.28% hits; recombinant A3G, ssDNA deamination FAM/TAMRA fluorescence; AID 493012;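 active = inhibition of at least 40% at 20 µM, with no more than 30% in the related APOBEC3A deaminase screen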;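 note: plate controls were DMSO wells with A3G for no effect and wells lacking A3G enzyme for full effect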
Target sequence (Q9HC16 whole entry, looked up): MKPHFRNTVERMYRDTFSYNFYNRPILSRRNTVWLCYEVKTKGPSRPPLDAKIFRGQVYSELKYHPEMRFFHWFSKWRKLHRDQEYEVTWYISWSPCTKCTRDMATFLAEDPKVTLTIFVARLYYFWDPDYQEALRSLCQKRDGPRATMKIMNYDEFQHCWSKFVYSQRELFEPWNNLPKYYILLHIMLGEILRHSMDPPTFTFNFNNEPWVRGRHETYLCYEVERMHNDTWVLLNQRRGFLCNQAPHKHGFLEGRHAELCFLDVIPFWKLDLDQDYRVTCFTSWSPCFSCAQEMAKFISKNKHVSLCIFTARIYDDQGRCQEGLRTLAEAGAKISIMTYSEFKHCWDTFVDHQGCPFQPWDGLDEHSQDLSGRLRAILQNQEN
NALP1 inh = blocks the NALP1 inflammasome reconstituted in yeast; S. cerevisiae NALP1/ASC/caspase-1 growth, X-gal OD620, 72 h; inhibition, % at 10 µM; 280,000 compounds, 0.61% hits; AID 2071; in the data active = inhibition mostly above about 24%, no sharp cut-off; inactive = mostly below about 32%
A3A deaminase = human APOBEC3A DNA deaminase inhibition; recombinant A3A, FAM/TAMRA ssDNA deamination fluorescence; AID 493011; P31941; 330,000 compounds, 0.41% hits; inhibition, % at 20 µM;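 active = at least 40% inhibition at 20 µM here, with at most 30% in a related deaminase screen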;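 note: plate controls were A3A with DMSO for no effect and wells lacking A3A enzyme for full effect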
Target sequence (P31941 whole entry, looked up): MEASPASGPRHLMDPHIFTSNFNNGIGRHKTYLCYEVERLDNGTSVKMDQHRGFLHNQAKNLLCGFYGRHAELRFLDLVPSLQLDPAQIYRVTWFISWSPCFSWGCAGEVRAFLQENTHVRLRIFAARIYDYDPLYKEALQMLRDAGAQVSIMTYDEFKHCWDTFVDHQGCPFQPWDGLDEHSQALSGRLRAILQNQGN
Numbers without * were called inactive; ? = inconclusive; / = not tested or not shown.

SMILES	PolyA inh	A3G deaminase	NALP1 inh	A3A deaminase
CC(=O)Nc1ccc(NC(C)=O)s1	8	-5	16	-4
ClC(Cl)(Cl)c1nc2ccccc2n2nncc12	7	2	37*	7
COc1ccc(NCc2ccc([N+](=O)[O-])s2)cc1	-22	-6	62*	-5
CCN(CC)S(=O)(=O)c1cnccc1N1CCN(c2cccc(Cl)c2)CC1	-10	-2	54*	-3
O=C(Cn1c2[n+](c3ccc(C(F)(F)F)cc31)CCCCC2)c1cccc([N+](=O)[O-])c1	30	-4	-1	-3
CCCCCOc1ccc(Br)cc1/C(C)=N/NC1=NCCN1	7	-3	83*	2
COC(=O)CCC(=O)NC(=S)Nc1cc(Cl)ccc1Cl	-3	-7	42*	-3
COC(=O)c1ccc(Oc2c(F)c(F)nc(N3CCOCC3)c2F)cc1	2	1	14	4
O=C(/C=C/Nc1ccc(F)c(Cl)c1)c1ccco1	2	-6	31*	-2
COc1c(Cl)cnn(-c2ccc(Cl)c(Cl)c2)c1=O	-3	-1	37*	0
Cc1ccc(C(=O)OCC(=O)NCc2ccco2)cc1	9	-2	41*	5
CN(C)C(=O)CSc1nnc(Cc2ccccc2)n1CC1CCCO1 (stereo not given)	6	-10	-3	-3
CCCCN(Cc1ccccc1)C(=O)C1CCN(S(=O)(=O)c2c(C)noc2C)CC1	11	-3	37*	0
Cc1ccc(NC(=O)N2CCc3ccccc3C2)cc1	17	-2	65	2
Cc1ccccc1[C@@H](NC(=O)OC(C)(C)C)C(=O)OC(C)(C)C	/	-8	/	0
COc1ccc(NC(=O)NNC(=O)COc2ccc3cc(Br)ccc3c2)cc1OC	8	26	30*	5
O=C(N/N=C/c1cccc(Oc2ccccc2)c1)c1ccccc1Br	-30	-5	32*	-3
Cc1cc(C)c(O)c(-c2cc(C(=O)Nc3cccnc3)[nH]n2)c1	1	-1	2	0
CCOC(=O)C1CCCN(CCCc2ccccc2)C1 (stereo not given)	26	-4	-17	-4
COc1ccc(CNC(=O)[C@H](C)NC(=O)C2CCN(C(=O)[C@@H](N)Cc3ccccc3)CC2)cc1	-5	-10	13	-4
CCCNC(=O)c1nnsc1S(=O)(=O)c1ccc(Cl)cc1	/	0	104*	3
CC(=NNC(=O)c1ccc(NS(=O)(=O)c2cccs2)cc1)c1ccc(OCC(N)=O)cc1	/	-7	/	-5
O=C(Nc1cc(C(F)(F)F)cc(C(F)(F)F)c1)Nc1cnn(-c2ccc([N+](=O)[O-])cc2)c1C(F)(F)F	6	8	-9	8
CCc1ccc(NC(=O)C2CCCN2C(=O)NC2CCCCC2)cc1 (stereo not given)	-2	-5	7	0
CC1=CC(C)(C)N(C(=O)CCl)c2ccccc21	8	-6	28*	-4
SMILES	PolyA inh	A3G deaminase	NALP1 inh	A3A deaminase
COC(=O)c1c(N2C(=O)CC(Sc3ccccc3C(=O)O)C2=O)sc(C)c1C (stereo not given)	-8	-8	22*	0
COc1cc(CNCCO)cc(Cl)c1OCc1ccc(Cl)cc1Cl	-12	1	38*	1
O=Nc1c(-c2ccccc2)cc2ccccn12	-14	-1	38*	0
COc1ccc(CNC(=O)CN2CCN(S(=O)(=O)c3cccs3)CC2)cc1OC	-1	6	35*	1
CN(C)c1ccnc(Oc2ccc(Cl)cc2)c1C#N	-5	0	16*	-2
CCOc1cc(/C=C2\N=C(SC(C)C(N)=O)N(c3ccc(OC(F)F)cc3)C2=O)ccc1O (stereo not given)	157*	-62	-4	-36
CCc1noc(C)c1C(=O)N1CCN(S(=O)(=O)c2ccc(Cl)cc2)CC1	/	-6	/	-2
O=C1CC(N2CCCN(C3CC(=O)N(c4ccc(F)cc4)C3=O)CC2)C(=O)N1c1ccc(F)cc1 (stereo not given)	-1	-7	39*	-3
CCN1CCN(CC(O)COCc2ccccc2)CC1 (stereo not given)	-3	-5	-2	-2
Cc1ccc2c(c1)c(N=Nc1ccc([N+](=O)[O-])cc1)c(O)n2C	6	-7	33*	-6
N#CC1=C2SCN(c3ccccc3)CN2C(=O)CC1c1ccccc1Cl (stereo not given)	6	57*	2	-1
Cc1ccc(S(=O)(=O)N/N=C/c2c[nH]c3ccccc23)cc1	-9	-9	26*	0
C[C@@H](NCCc1ccc(O)cc1)[C@@H](O)c1ccc(O)cc1	3	-5	/	-4
Cc1cccc(NC(=O)CNC(=O)CSc2ncccn2)c1C	/	14	/	2
CC(C)Cn1cnc2sc3c(c2c1=N)CCCC3	25	-7	40*	-5
OC(CN1CCCCC1)Cn1c2ccc(Cl)cc2c2cc(Cl)ccc21 (stereo not given)	-8	-10	49*	-5
CCOC(=O)Cc1csc(NC(=O)c2ccc(Br)s2)n1	-9	-6	39*	-5
CCOc1ccc(NC(=O)CN(C)C(=O)c2ccc(NC3CC3)c([N+](=O)[O-])c2)cc1OCC	-1	-10	/	-5
CC1(c2ccccc2)NC(=O)N(CC(=O)N2CCOCC2)C1=O (stereo not given)	16	-3	36*	0
Cc1ccnc(NS(=O)(=O)c2ccc(NS(=O)(=O)c3cc(Cl)ccc3Cl)cc2)n1	6	-5	40*	-8
O=C(NC1=NCCS1)C1CCN(S(=O)(=O)c2ccc(Cl)cc2)CC1	/	-5	/	-1
CC1CCC(NC(=O)CCS(=O)(=O)c2ccc3c(c2)oc(=O)n3C)CC1 (stereo not given)	-3	-1	8	2
Cc1ccc(Nc2ccc(N)cc2S(=O)(=O)O)cc1	-6	-4	8	6
COc1ccccc1CCN=C(N)NS(=O)(=O)c1ccc(C)c(C)c1	10	-9	-1	-4
Cc1ccc(CN2CCN(Cc3cnc(N4CCOCC4)s3)CC2CCO)o1 (stereo not given)	-8	-2	26*	2
SMILES	PolyA inh	A3G deaminase	NALP1 inh	A3A deaminase
COC(=O)C1=C(C)N(Cc2ccccc2)C(=NCc2cccc(Cl)c2)N[C@H]1c1ccccc1	/	7	/	37
O=C(Cc1ccccc1)Nn1c(-c2ccccc2)nc2ccccc2c1=O	1	3	30	0
CCOc1cc(/C=C(\C#N)C(=O)NCC2CCCO2)ccc1O (stereo not given)	-14	-11	-4	-3
Cc1ccc(OCCn2cc(/C=C(\C#N)C(=O)NCC3CCCO3)c3ccccc32)cc1 (stereo not given)	1	0	24	1
CCOC(=O)c1nn(-c2ccc(F)cc2)c(=O)cc1OCC(=O)N1CCN(c2ccccc2)CC1	-8	4	/	4
N#Cc1ccccc1COC(=O)c1cccc(S(=O)(=O)N2CCCC2)c1	/	-8	/	-4
CCCCNc1nc(CC)c2c(c1C#N)CCCC2	-6	7	41*	5
COc1ccc(CCn2c(-c3ccc(Cl)cc3)n[nH]c2=S)cc1OC	8	35	33*	-1
CC(C)(C)OC(=O)N1Cc2ccccc2C[C@H]1C(=O)NCC(=O)Nc1ccc2c(c1)OCCO2	?	-6	1	-3
C1CCCCCC2(CCCCC1)OCC(CN1CCOCC1)O2 (stereo not given)	-20	-7	54*	1
